# About 79,000 compounds went through this panel and 15% of them were active in at least one assay; those are over-represented in the sample as a whole. A number with no mark means an inactive call. Active and inactive are the calls of the source. Cut-off read from the data, not from the text of the source: active = growth inhibition above about 70%; inactive = the rest.
# Key:
# [1] = NCI Yeast Anticancer Drug Screen. Data for the rad52 strain (AID 147);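 note: 0% = growth of vehicle-treated control cultures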; conditions: S. cerevisiae rad52 mutant growth inhibition, stronger effect = higher value
# Summary of the method: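 Yeast strain carrying a DNA damage repair alteration was exposed to test compounds. Growth inhibition was measured relative to vehicle-treated controls.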
# [2] = NCI Yeast Anticancer Drug Screen. Data for the wt1 strain (AID 149);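 note: 0% = growth of vehicle-treated wt1 cultures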; conditions: S. cerevisiae wt1 strain (SPY 50644) growth inhibition, stronger effect = higher value
# Summary of the method: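 Readout: yeast growth inhibition, normalised to vehicle controls, in the wt1 strain exposed to test compounds.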
# [3] = NCI Yeast Anticancer Drug Screen. Data for the rad50EPP+ strain (AID 151);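 note: 0% = growth of vehicle-treated control cultures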; conditions: S. cerevisiae rad50 mutant strain, stronger effect = higher value
# Summary of the method: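 Yeast strain carrying rad50 alteration (rad50EPP+) exposed to compounds; growth inhibition measured relative to vehicle-treated controls.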
# [4] = NCI Yeast Anticancer Drug Screen. Data for the mgt1 strain (AID 153); conditions: S. cerevisiae mgt1 mutant growth inhibition, stronger effect = higher value
# Summary of the method: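 Yeast mgt1 strain (DNA repair/cell-cycle alteration panel) exposed to compounds; growth inhibition measured relative to vehicle-treated controls.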
# [5] = NCI Yeast Anticancer Drug Screen. Data for the rad50 strain (AID 155);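 note: 0% = growth of vehicle-only cultures of the same strain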; conditions: S. cerevisiae rad50 strain growth inhibition, stronger effect = higher value
# Summary of the method: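 Compounds were tested on a yeast strain with an engineered DNA damage repair alteration; the reported value is growth inhibition normalised to vehicle treatment.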
# [6] = NCI Yeast Anticancer Drug Screen. Data for the mec2-1 strain (AID 157); conditions: S. cerevisiae mec2-1 strain, stronger effect = higher value
# Summary of the method: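 mec2-1 yeast strain, carrying an alteration in DNA damage repair or cell cycle control, was exposed to compounds; growth inhibition was measured relative to vehicle-treated controls.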
# [7] = NCI Yeast Anticancer Drug Screen. Data for the rad14 strain (AID 159);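 note: 0% = growth of vehicle-treated control cultures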; conditions: S. cerevisiae rad14 strain growth inhibition, stronger effect = higher value
# Summary of the method: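 Compound-treated yeast with a defined DNA-repair lesion; growth inhibition normalised to vehicle-treated cultures.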
# [8] = NCI Yeast Anticancer Drug Screen. Data for the sgs1 mgt1 strain (AID 161);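 note: 0% = growth of cultures given vehicle only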; conditions: S. cerevisiae sgs1 mgt1 strain, stronger effect = higher value
# Summary of the method: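 Compounds are added to genetically altered yeast, and growth is compared with cultures given vehicle alone to give percent inhibition.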
# [9] = NCI Yeast Anticancer Drug Screen. Data for the CLN2oe strain (AID 163);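 note: 0% = growth of vehicle-only control cultures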; conditions: S. cerevisiae CLN2oe strain, stronger effect = higher value
# Summary of the method: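 Yeast cells carrying a defined cell-cycle control alteration were exposed to test compounds. Growth inhibition was scored against vehicle-treated control cultures.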
# [10] = NCI Yeast Anticancer Drug Screen. Data for the cln2 rad14 strain (AID 165);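 note: 0% = growth equal to vehicle treated cultures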; conditions: S. cerevisiae cln2 rad14 strain, stronger effect = higher value
# Summary of the method: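 Yeast carrying cln2 and rad14 alterations (cell cycle control and DNA damage repair) were exposed to compounds. Growth inhibition was measured against vehicle-treated controls.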
# [11] = NCI Yeast Anticancer Drug Screen. Data for the bub3 strain (AID 167); conditions: S. cerevisiae bub3 mutant strain, stronger effect = higher value
# Summary of the method: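 Growth of a checkpoint-deficient yeast mutant is measured after compound exposure. Values represent inhibition relative to vehicle.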
# [12] = NCI Yeast Anticancer Drug Screen. Data for the wt2 strain (AID 169);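 note: 0% = growth of vehicle-treated yeast cultures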; conditions: S. cerevisiae wt2 strain growth inhibition, stronger effect = higher value
# Summary of the method: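 Yeast cells were exposed to test compounds, and growth inhibition was measured relative to vehicle-treated controls.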
# [13] = NCI Yeast Anticancer Drug Screen. Data for the mlh1 strain (AID 171);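 note: 0% = growth of vehicle-treated control cultures of the same strain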; conditions: S. cerevisiae mlh1 strain growth inhibition, stronger effect = higher value
# Summary of the method: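 Yeast carrying a defined genetic alteration in DNA damage repair or cell cycle control were exposed to test compounds. Growth inhibition was measured relative to vehicle-treated controls.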
# [14] = NCI Yeast Anticancer Drug Screen. Data for the sgs1 strain (AID 173);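 note: 0% = growth of vehicle-only control cultures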; conditions: S. cerevisiae sgs1 mutant, stronger effect = higher value
# Summary of the method: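 Yeast mutant strains carrying defined defects in DNA damage repair or cell cycle control were exposed to test compounds. Growth inhibition was scored against vehicle-treated controls.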
# [15] = NCI Yeast Anticancer Drug Screen. Data for the mlh1 rad18 strain (AID 175); conditions: S. cerevisiae mlh1 rad18 strain growth inhibition, stronger effect = higher value
# Summary of the method: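 Growth inhibition of the yeast strain was measured after compound exposure and expressed relative to vehicle-treated controls. The strain carries defined defects in DNA damage repair.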
# [16] = NCI Yeast Anticancer Drug Screen. Data for the rad18 strain (AID 177); conditions: S. cerevisiae rad18 mutant growth inhibition, stronger effect = higher value
# Summary of the method: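 Yeast carrying a defined DNA damage repair alteration were exposed to compounds. Growth inhibition was expressed relative to vehicle-treated controls.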
# [17] = at 5.0 µM (retest, dose inferred, filed as 0.5)
# [18] = at 50.0 µM (retest, dose inferred, filed as 5.0)
compound,measurement,setting,value
O=C(c1ccc(Cl)cc1Cl)C(Cl)Cl,growth inhibition,[1]; at 1.2 µM,4%
same,growth inhibition,[1]; at 3.7 µM,0%
same,growth inhibition,[1]; at 11.0 µM,14%
same,growth inhibition,[1]; at 33.0 µM,74% (active)
same,growth inhibition,[1]; at 100.0 µM,98% (active)
same,growth inhibition,[2]; at 1.2 µM,-1%
same,growth inhibition,[2]; at 3.7 µM,-6%
same,growth inhibition,[2]; at 11.0 µM,3%
same,growth inhibition,[2]; at 33.0 µM,56%
same,growth inhibition,[2]; at 100.0 µM,98% (active)
same,growth inhibition,[3]; at 1.2 µM,40%
same,growth inhibition,[3]; at 3.7 µM,53%
same,growth inhibition,[3]; at 11.0 µM,65%
same,growth inhibition,[3]; at 33.0 µM,94% (active)
same,growth inhibition,[3]; at 100.0 µM,96% (active)
same,growth inhibition,[4]; at 1.2 µM,-21%
same,growth inhibition,[4]; at 3.7 µM,-34%
same,growth inhibition,[4]; at 11.0 µM,-13%
same,growth inhibition,[4]; at 33.0 µM,68%
same,growth inhibition,[4]; at 100.0 µM,99% (active)
same,growth inhibition,[5]; at 1.2 µM,11%
same,growth inhibition,[5]; at 3.7 µM,11%
same,growth inhibition,[5]; [17],46%
same,growth inhibition,[5]; at 11.0 µM,13%
same,growth inhibition,[5]; at 33.0 µM,79% (active)
same,growth inhibition,[5]; [18],84% (active)
same,growth inhibition,[5]; at 50.0 µM,83.8% (active)
same,growth inhibition,[5]; at 100.0 µM,98% (active)
same,growth inhibition,[6]; at 1.2 µM,-22%
same,growth inhibition,[6]; at 3.7 µM,-24%
same,growth inhibition,[6]; [17],40%
same,growth inhibition,[6]; at 11.0 µM,-9%
same,growth inhibition,[6]; at 33.0 µM,81% (active)
same,growth inhibition,[6]; [18],82% (active)
same,growth inhibition,[6]; at 50.0 µM,85.5% (active)
same,growth inhibition,[6]; at 100.0 µM,98% (active)
same,growth inhibition,[7]; at 1.2 µM,-17%
same,growth inhibition,[7]; at 3.7 µM,-25%
same,growth inhibition,[7]; at 11.0 µM,-15%
same,growth inhibition,[7]; at 33.0 µM,53%
same,growth inhibition,[7]; at 100.0 µM,98% (active)
same,growth inhibition,[8]; [17],13%
same,growth inhibition,[8]; [18],99% (active)
same,growth inhibition,[8]; at 50.0 µM,83.8% (active)
same,growth inhibition,[9]; at 1.2 µM,-11%
same,growth inhibition,[9]; at 3.7 µM,-8%
same,growth inhibition,[9]; at 11.0 µM,-13%
same,growth inhibition,[9]; at 33.0 µM,18%
same,growth inhibition,[9]; at 100.0 µM,98% (active)
same,growth inhibition,[10]; [17],68%
same,growth inhibition,[10]; [18],98% (active)
same,growth inhibition,[10]; at 50.0 µM,53.6%
same,growth inhibition,[11]; at 1.2 µM,-20%
same,growth inhibition,[11]; at 3.7 µM,-11%
same,growth inhibition,[11]; [17],-4%
same,growth inhibition,[11]; at 11.0 µM,3%
same,growth inhibition,[11]; at 33.0 µM,80% (active)
same,growth inhibition,[11]; [18],96% (active)
same,growth inhibition,[11]; at 50.0 µM,88.8% (active)
same,growth inhibition,[11]; at 100.0 µM,97% (active)
same,growth inhibition,[12]; at 1.2 µM,-8%
same,growth inhibition,[12]; at 3.7 µM,-7%
same,growth inhibition,[12]; at 11.0 µM,16%
same,growth inhibition,[12]; at 33.0 µM,71% (active)
same,growth inhibition,[12]; at 100.0 µM,98% (active)
same,growth inhibition,[13]; at 1.2 µM,-10%
same,growth inhibition,[13]; at 3.7 µM,3%
same,growth inhibition,[13]; at 11.0 µM,20%
same,growth inhibition,[13]; at 33.0 µM,83% (active)
same,growth inhibition,[13]; at 100.0 µM,99% (active)
same,growth inhibition,[14]; at 1.2 µM,-14%
same,growth inhibition,[14]; at 3.7 µM,-14%
same,growth inhibition,[14]; at 11.0 µM,14%
same,growth inhibition,[14]; at 33.0 µM,80% (active)
same,growth inhibition,[14]; at 100.0 µM,98% (active)
same,growth inhibition,[15]; [17],34%
same,growth inhibition,[15]; [18],75% (active)
same,growth inhibition,[15]; at 50.0 µM,88.5% (active)
same,growth inhibition,[16]; at 1.2 µM,-30%
same,growth inhibition,[16]; at 3.7 µM,-34%
same,growth inhibition,[16]; at 11.0 µM,-1%
same,growth inhibition,[16]; at 33.0 µM,76% (active)
same,growth inhibition,[16]; at 100.0 µM,98% (active)
O=C1C=CC(=C(c2ccccc2)c2ccccc2)c2ccccc21,growth inhibition,[1]; at 1.2 µM,6%
same,growth inhibition,[1]; at 3.7 µM,3%
same,growth inhibition,[1]; at 11.0 µM,-4%
same,growth inhibition,[1]; at 33.0 µM,4%
same,growth inhibition,[1]; at 100.0 µM,0%
same,growth inhibition,[2]; at 1.2 µM,0%
same,growth inhibition,[2]; at 3.7 µM,1%
same,growth inhibition,[2]; at 11.0 µM,1%
same,growth inhibition,[2]; at 33.0 µM,2%
same,growth inhibition,[2]; at 100.0 µM,4%
same,growth inhibition,[3]; at 1.2 µM,9%
same,growth inhibition,[3]; at 3.7 µM,7%
same,growth inhibition,[3]; at 11.0 µM,2%
same,growth inhibition,[3]; at 33.0 µM,15%
same,growth inhibition,[3]; at 100.0 µM,8%
same,growth inhibition,[4]; at 1.2 µM,0%
same,growth inhibition,[4]; at 3.7 µM,0%
same,growth inhibition,[4]; at 11.0 µM,-1%
same,growth inhibition,[4]; at 33.0 µM,-1%
same,growth inhibition,[4]; at 100.0 µM,2%
same,growth inhibition,[5]; at 1.2 µM,7%
same,growth inhibition,[5]; at 3.7 µM,7%
same,growth inhibition,[5]; [17],25%
same,growth inhibition,[5]; at 11.0 µM,-1%
same,growth inhibition,[5]; at 33.0 µM,8%
same,growth inhibition,[5]; [18],91% (active)
same,growth inhibition,[5]; at 50.0 µM,-6.5%
same,growth inhibition,[5]; at 100.0 µM,10%
same,growth inhibition,[6]; at 1.2 µM,0%
same,growth inhibition,[6]; at 3.7 µM,-1%
same,growth inhibition,[6]; [17],-1%
same,growth inhibition,[6]; at 11.0 µM,1%
same,growth inhibition,[6]; at 33.0 µM,-1%
same,growth inhibition,[6]; [18],89% (active)
same,growth inhibition,[6]; at 50.0 µM,15.1%
same,growth inhibition,[6]; at 100.0 µM,2%
same,growth inhibition,[7]; at 1.2 µM,5%
same,growth inhibition,[7]; at 3.7 µM,2%
same,growth inhibition,[7]; at 11.0 µM,-2%
same,growth inhibition,[7]; at 33.0 µM,1%
same,growth inhibition,[7]; at 100.0 µM,-2%
same,growth inhibition,[8]; [17],43%
same,growth inhibition,[8]; [18],93% (active)
same,growth inhibition,[8]; at 50.0 µM,6.15%
same,growth inhibition,[9]; at 1.2 µM,-1%
same,growth inhibition,[9]; at 3.7 µM,-3%
same,growth inhibition,[9]; at 11.0 µM,-9%
same,growth inhibition,[9]; at 33.0 µM,-8%
same,growth inhibition,[9]; at 100.0 µM,-9%
same,growth inhibition,[10]; [17],25%
same,growth inhibition,[10]; [18],86% (active)
same,growth inhibition,[10]; at 50.0 µM,-44.3%
same,growth inhibition,[11]; at 1.2 µM,0%
same,growth inhibition,[11]; at 3.7 µM,1%
same,growth inhibition,[11]; [17],53%
same,growth inhibition,[11]; at 11.0 µM,3%
same,growth inhibition,[11]; at 33.0 µM,9%
same,growth inhibition,[11]; [18],92% (active)
same,growth inhibition,[11]; at 50.0 µM,25.1%
same,growth inhibition,[11]; at 100.0 µM,21%
same,growth inhibition,[12]; at 1.2 µM,-6%
same,growth inhibition,[12]; at 3.7 µM,-4%
same,growth inhibition,[12]; at 11.0 µM,0%
same,growth inhibition,[12]; at 33.0 µM,-4%
same,growth inhibition,[12]; at 100.0 µM,-3%
same,growth inhibition,[13]; at 1.2 µM,2%
same,growth inhibition,[13]; at 3.7 µM,0%
same,growth inhibition,[13]; at 11.0 µM,-3%
same,growth inhibition,[13]; at 33.0 µM,1%
same,growth inhibition,[13]; at 100.0 µM,0%
same,growth inhibition,[14]; at 1.2 µM,-11%
same,growth inhibition,[14]; at 3.7 µM,-25%
same,growth inhibition,[14]; at 11.0 µM,-10%
same,growth inhibition,[14]; at 33.0 µM,10%
same,growth inhibition,[14]; at 100.0 µM,18%
same,growth inhibition,[15]; [17],69%
same,growth inhibition,[15]; [18],92% (active)
same,growth inhibition,[15]; at 50.0 µM,13.2%
same,growth inhibition,[16]; at 1.2 µM,6%
same,growth inhibition,[16]; at 3.7 µM,4%
same,growth inhibition,[16]; at 11.0 µM,1%
same,growth inhibition,[16]; at 33.0 µM,4%
same,growth inhibition,[16]; at 100.0 µM,2%
